Data published in PubChem BioAssay (EPA / NIEHS).
Values joined by “and” are separate entries in the source; they are usually repeats but may differ in a detail not shown here. Identical values can stand only once. Inconclusive results are not listed. Some compounds were tested as several samples or in several runs, with calls that do not always agree. Active and inactive are the calls of the source. Rule for the calls, unless noted: active = hit-call score of the fitted dose curve at least 0.9, where 1 is the maximum; inactive = score below 0.9.

Columns and labels:
[1] = read-out: Interleukin-8 (IL8), CXCL8 (gene 3576); assay: BSK_3C_IL8: BioMAP Diversity Plus: 3C Assay for Interleukin-8 (IL8) Biomarker Activity (AID 2283020); details: primary human endothelial cells (HUVEC); actives raise or lower the signal
Outline: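 IL-8 was measured by ELISA in HUVEC cultures 24 h after chemical dosing, with gain or loss of signal fitted relative to DMSO. Parallel SRB total-protein staining tracked overt cytotoxicity.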

[2] = read-out: Monokine induced gamma interferon (MIG), CXCL9 (gene 4283); assay: BSK_3C_MIG: BioMAP Diversity Plus: 3C Assay for Monokine induced gamma interferon (MIG) Biomarker Activity (AID 2283021); details: primary human endothelial cells (HUVEC); actives raise or lower the signal
Outline: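 ELISA measurement of MIG in human umbilical vein endothelial cells 24 h after treatment. Cytotoxicity tracked by SRB staining in parallel cultures; gain or loss of signal fitted relative to DMSO.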

[3] = BSK_3C_SRB: Viability Assessment in the BioMAP Diversity Plus: 3C Assay (AID 2283023); details: primary human endothelial cells (HUVEC);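 note: fitted both ways against DMSO so a hit may be signal rise or drop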
Outline: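 Cytotoxicity readout in parallel HUVEC 3C cultures: after 24 h compound exposure, cells fixed with 10% TCA, stained with 0.1% SRB and read at 560 nm. Gain or loss relative to DMSO fitted.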

[4] = read-out: Matrix Metallopeptidase 1 (MMP1), MMP1 (gene 4312); assay: BSK_BE3C_MMP1: BioMAP Diversity Plus: BE3C Assay for Matrix Metallopeptidase 1 (MMP1) Biomarker Activity (AID 2283024); details: primary human bronchial epithelial cells; actives raise or lower the signal
Outline: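 ELISA measurement of MMP-1 after 24 h compound exposure of primary human bronchial epithelial cells. Changes in either direction fitted relative to DMSO; parallel SRB staining checked overt cytotoxicity.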

[5] = BSK_3C_Vis: BioMAP Diversity Plus: 3C Assay for Morphology Visualization (AID 2283025); details: primary human endothelial cells (HUVEC);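 note: fitted both ways so gain or loss versus DMSO counts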;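 for AC50: light microscopy image of cell morphology used as background control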
Outline: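 Light-microscopy visualization of HUVEC cultures at 24 h post-treatment, with DMSO as baseline for bidirectional fitting.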

[6] = read-out: Pselectin, SELP (gene 6403); assay: BSK_4H_Pselectin: BioMAP Diversity Plus: 4H Assay for Pselectin Biomarker Activity (AID 2283026); details: primary human endothelial cells (HUVEC); actives raise or lower the signal
Outline: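 ELISA of surface P-selectin on HUVEC, 24 h after dosing, with parallel SRB staining (0.1% after 10% TCA fixation, 560 nm) for overt cytotoxicity. Activity fitted in both directions relative to DMSO.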

[7] = BSK_4H_SRB: Viability Assessment in the BioMAP Diversity Plus: 4H Assay (AID 2283027); details: primary human endothelial cells (HUVEC);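 note: cells exposed to compound for 24 h before staining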;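 for AC50: curves fitted both ways versus DMSO so AC50 may be loss or gain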
Outline: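 Cytotoxicity readout: sulforhodamine B (0.1%) staining of total protein after 10% TCA fixation, measured at 560 nm in human umbilical vein endothelium at 24 h. DMSO set the baseline; fitting was bidirectional.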

[8] = BSK_BE3C_SRB: Viability Assessment in the BioMAP Diversity Plus: BE3C Assay (AID 2283028); details: primary human bronchial epithelial cells;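 for AC50: fitted both ways so AC50 may mark signal gain or loss versus DMSO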
Outline: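 Cytotoxicity read-out: SRB (0.1%) staining of TCA-fixed (10%) human lung bronchial epithelial cells, absorbance 560 nm, 24 h post-dosing. Curves fitted both directions relative to DMSO.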

[9] = read-out: Thrombomodulin, THBD (gene 7056); assay: BSK_3C_Thrombomodulin: BioMAP Diversity Plus: 3C Assay for Thrombomodulin Biomarker Activity (AID 2283029); details: primary human endothelial cells (HUVEC); actives raise or lower the signal
Outline: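 ELISA measurement of thrombomodulin on HUVEC surface 24 h after chemical dosing; activity fitted in both directions relative to DMSO vehicle.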

[10] = read-out: Urokinase-type plasminogen activator receptor (uPAR), PLAUR (gene 5329); assay: BSK_4H_uPAR: BioMAP Diversity Plus: 4H Assay for Urokinase-type plasminogen activator receptor (uPAR) Biomarker Activity (AID 2283030); details: primary human endothelial cells (HUVEC); actives raise or lower the signal
Outline: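 uPAR level read by ELISA on HUVEC cultures (BioMAP 4H) 24 h post-dosing, analyzed for gain or loss relative to DMSO. Parallel SRB staining assessed overt cytotoxicity.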

[11] = read-out: Vascular endothelial growth factor receptor 2 (Homo sapiens) (UniProt P35968); assay: BSK_4H_VEGFRII: BioMAP Diversity Plus: 4H Assay for Vascular endothelial growth factor receptor 2 (VEGFR2) Biomarker Activity (AID 2283031); details: primary human endothelial cells (HUVEC); actives raise or lower the signal
Outline: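 Measured by ELISA after 24 h of compound treatment: VEGFR2 on primary human umbilical vein endothelial cells, fitted in both directions relative to DMSO. Parallel cultures received SRB staining (560 nm) for overt cytotoxicity.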

[12] = read-out: Human Leukocyte Antigen - DR isotype (HLADR), HLA-DRA (gene 3122); assay: BSK_BE3C_HLADR: BioMAP Diversity Plus: BE3C Assay for Human Leukocyte Antigen - DR isotype (HLADR) Biomarker Activity (AID 2283032); details: primary human bronchial epithelial cells; actives raise or lower the signal
Outline: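 Cell-surface HLA-DR ELISA readout at 24 h after dosing in the BE3C primary human lung bronchial epithelial system; gain or loss of signal against DMSO, with parallel sulforhodamine B staining of total protein for overt cytotoxicity.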

[13] = read-out: Vascular cell adhesion molecule 1 (VCAM1), VCAM1 (gene 7412); assay: BSK_4H_VCAM1: BioMAP Diversity Plus: 4H Assay for Vascular cell adhesion molecule 1 (VCAM1) Biomarker Activity (AID 2283033); details: primary human endothelial cells (HUVEC); actives raise or lower the signal
Outline: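 VCAM-1 ELISA read 24 h after chemical dosing of HUVEC in the BioMAP 4H system, with gain or loss of signal fitted relative to DMSO. Parallel SRB staining (560 nm) checked overt cytotoxicity.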

[14] = read-out: Interferon-gamma inducible Protein 10 (IP10), CXCL10 (gene 3627); assay: BSK_BE3C_IP10: BioMAP Diversity Plus: BE3C Assay for Interferon-gamma inducible Protein 10 (IP10) Biomarker Activity (AID 2283034); details: primary human bronchial epithelial cells; actives raise or lower the signal
Outline: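 IP-10 quantified by ELISA in human primary bronchial epithelial cell cultures at 24 hours post-dosing. Gain or loss of signal fitted relative to DMSO; parallel SRB staining assessed overt cytotoxicity.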

[15] = read-out: Monokine induced gamma interferon (MIG), CXCL9 (gene 4283); assay: BSK_BE3C_MIG: BioMAP Diversity Plus: BE3C Assay for Monokine induced gamma interferon (MIG) Biomarker Activity (AID 2283035); details: primary human bronchial epithelial cells; actives raise or lower the signal;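 note: MIG protein measured by ELISA in BE3C cultures after 24 h of dosing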
Outline: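 hu bronchial epithelial 1° cells, 24 h cpd; MIG by ELISA; bidirectional fit, DMSO = baseline.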

[16] = read-out: Transforming growth factor beta 1 (TGFb1), TGFB1 (gene 7040); assay: BSK_BE3C_TGFb1: BioMAP Diversity Plus: BE3C Assay for Transforming growth factor beta 1 (TGFb1) Biomarker Activity (AID 2283036); details: primary human bronchial epithelial cells; actives raise or lower the signal
Outline: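 ELISA readout of TGF-b1 from human lung bronchial epithelial primary cells, taken 24 h post-treatment. Gain or loss of signal fitted relative to DMSO baseline, with parallel SRB staining for overt cytotoxicity.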

[17] = read-out: Plasminogen activator inhibitor-1 (PAI1), SERPINE1 (gene 5054); assay: BSK_BE3C_PAI1: BioMAP Diversity Plus: BE3C Assay for Plasminogen activator inhibitor-1 (PAI1) Biomarker Activity (AID 2283037); details: primary human bronchial epithelial cells; actives raise or lower the signal
Outline: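 PAI-1 was measured by ELISA in human primary bronchial epithelial cultures 24 h after chemical dosing, with cytotoxicity checked by SRB total-protein staining in parallel cultures. Activity was fitted in both directions relative to DMSO.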

[18] = read-out: urokinase plasminogen activator (uPA), PLAU (gene 5328); assay: BSK_BE3C_uPA: BioMAP Diversity Plus: BE3C Assay for urokinase plasminogen activator (uPA) Biomarker Activity (AID 2283038); details: primary human bronchial epithelial cells; actives raise or lower the signal;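 note: uPA protein level quantified by ELISA in cell cultures; uPA read one day after compound addition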
Outline: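 ELISA for uPA on human primary bronchial epithelial cultures 24 h post-treatment, gain or loss against DMSO. Parallel SRB staining (0.1% after 10% TCA fixation, 560 nm) assessed overt cytotoxicity.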

[19] = read-out: Urokinase-type plasminogen activator receptor (uPAR), PLAUR (gene 5329); assay: BSK_BE3C_uPAR: BioMAP Diversity Plus: BE3C Assay for Urokinase-type plasminogen activator receptor (uPAR) Biomarker Activity (AID 2283039); details: primary human bronchial epithelial cells; actives raise or lower the signal
Outline: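 uPAR levels were measured by ELISA after 24 h compound treatment of primary human bronchial epithelial cells, fitted in both directions relative to DMSO. Parallel SRB staining served as the cytotoxicity read-out.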

[20] = target: human Vitamin D Receptor (VDR), VDR (gene 7421) (UniProt P11473); assay: ATG_VDR_TRANS: Attagene TRANS-FACTORIAL HepG2 Assay for human Vitamin D Receptor (VDR) (AID 2283022; active = hit-call score of the fitted dose curve at least 0.9, where 1 is the maximum)
Sequence of human Vitamin D Receptor (VDR), VDR (gene 7421) (P11473 whole entry, looked up, the tested form may be a part): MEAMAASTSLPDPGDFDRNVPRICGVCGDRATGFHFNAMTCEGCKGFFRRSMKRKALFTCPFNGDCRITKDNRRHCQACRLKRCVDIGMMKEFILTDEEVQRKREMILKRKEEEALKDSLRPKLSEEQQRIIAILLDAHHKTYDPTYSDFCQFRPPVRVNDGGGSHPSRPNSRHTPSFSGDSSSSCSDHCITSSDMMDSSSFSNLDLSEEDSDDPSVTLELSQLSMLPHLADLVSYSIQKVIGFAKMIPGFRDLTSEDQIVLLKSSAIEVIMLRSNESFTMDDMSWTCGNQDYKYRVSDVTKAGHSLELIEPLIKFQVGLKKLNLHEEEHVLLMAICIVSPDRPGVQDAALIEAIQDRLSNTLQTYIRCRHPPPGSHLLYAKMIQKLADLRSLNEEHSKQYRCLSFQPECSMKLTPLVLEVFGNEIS
Outline: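 Transactivation by an exogenous VDR-Gal4 chimera in transiently transfected HepG2 cells was measured as reporter transcript level 24 hours after chemical treatment. RT-PCR products were analysed by capillary electrophoresis and fitted in the positive direction relative to DMSO.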

Measured: AC50

ClC1C(Cl)C(Cl)C(Cl)C(Cl)C1Cl (centres undefined)
inactive: [1] | [2] | [3] | [4] | [5] | [6] | [7] | [8] | [9] | [10] | [11] | [12] | [13] | [14] | [15] | [16] | [17] | [18] | [19]
active: [3] 18.5 µM and 28.3 µM and 20 µM | [5] 38.6 µM | [6] 5.2 µM | [7] 20 µM

[2H]C1([2H])[n+]2ccccc2-c2cccc[n+]2C1([2H])[2H]
active: [4] 2.08 µM | [8] 13.3 µM | [10] 1.49 µM | [19] 2.68 µM
not listed: [11]
inactive: all other assays above

N#CN
active: [16] 0.638 µM
not listed: [20]
inactive: all other assays above

CN1CSC(=S)N(C)C1
active: [3] 20 µM | [5] 13.2 µM | [6] 6.08 µM | [9] 5.21 µM | [12] 20 µM | [13] 16.9 µM
not listed: [20]
inactive: all other assays above

CNC(=O)Oc1cccc(N=CN(C)C)c1
active: [5] 39 µM | [12] 26.6 µM
not listed: [20]
inactive: all other assays above
